Beta apoptosis: beta cell apoptosis inhibition | INS-1E cytokine-induced death, ATP luminescence, 48 h; percent of positive-control rescue, neutral wells zero | protection from apoptosis, % (concentration not given with the values) | 0.8% of 300,000 active | AID 435005;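 active means Every replicate reaches about 75%, or at least half do and their mean reaches it too, limit read from the data; inconclusive means At least half of replicates reach the limit but their mean does not; inactive means Under half of replicates reach the limit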;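 further: 0% = cytokine-treated negative control wells and 100% = positive control rescue; higher means more ATP so stronger rescue from cytokine killing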
PAX8 reporter: inhibitors of PAX8 transcriptional activity in RMG-I cells; RMG-I TPO-luciferase reporter, SteadyGlo, 24 h; AID 652154; 1.2% of 360,000 active; inhibition, % at 12.6 µM;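 active means mean replicate inhibition at least 60% with every replicate also reaching 60%; inconclusive means only one of the two criteria is met; inactive means mean below 60% and not all replicates reaching 60%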;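 further: luciferase light reporting Pax8 driven TPO promoter activity; plate controls were median of neutral control wells for no effect and mitoxantrone controls for full effect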
Gli-Sufu block: antagonists of Gli-Sufu signaling; inhibition, % at 5 µM; Sufu-KO-LIGHT fibroblasts, Gli luciferase reporter luminescence; 0.74% of 340,000 active; AID 588413;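 active means inhibition above about 55%, limit read from the data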;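 further: 0% = DMSO-treated cells and 100% = wells with medium but no cells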
Shn3 inh set2: Schnurri-3 reporter inhibition in Clone20 osteoblasts | Clone20 osteoblast Shn3 3'UTR firefly luciferase, 24 h | inhibition, % at 12.5 µM | 0.52% of 360,000 active;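 active means mean inhibition of at least 75% with every replicate also reaching 75%; inconclusive means mean inhibition at least 75% but some replicate below; inactive means mean inhibition below 75%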;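 further: 0% = median of neutral control wells and 100% = pilot-screen positive control compound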
Mdm2 MdmX PPI: human Mdm2/MdmX binding inhibition | O15151+Q00987 | SaOS-2 split-luciferase Mdm2/MdmX complementation, luminescence | inhibition, % at 8 µM | 3% of 330,000 active;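 active means inhibition of at least 50% at 8 µM in the primary screen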
Target sequence (O15151 whole entry, looked up): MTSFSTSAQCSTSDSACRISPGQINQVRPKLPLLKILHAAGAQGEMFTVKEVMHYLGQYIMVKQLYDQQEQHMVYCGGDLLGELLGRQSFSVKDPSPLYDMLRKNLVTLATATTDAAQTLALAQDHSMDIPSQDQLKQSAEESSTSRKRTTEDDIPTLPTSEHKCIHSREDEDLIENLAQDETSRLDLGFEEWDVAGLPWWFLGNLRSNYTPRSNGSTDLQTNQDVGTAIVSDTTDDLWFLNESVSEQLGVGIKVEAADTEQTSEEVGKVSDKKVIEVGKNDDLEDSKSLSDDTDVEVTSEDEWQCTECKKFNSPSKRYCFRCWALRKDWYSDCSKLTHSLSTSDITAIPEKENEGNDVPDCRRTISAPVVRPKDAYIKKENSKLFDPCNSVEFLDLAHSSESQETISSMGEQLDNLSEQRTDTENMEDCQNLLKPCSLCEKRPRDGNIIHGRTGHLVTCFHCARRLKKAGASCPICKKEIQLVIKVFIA
Target sequence (Q00987 whole entry, looked up): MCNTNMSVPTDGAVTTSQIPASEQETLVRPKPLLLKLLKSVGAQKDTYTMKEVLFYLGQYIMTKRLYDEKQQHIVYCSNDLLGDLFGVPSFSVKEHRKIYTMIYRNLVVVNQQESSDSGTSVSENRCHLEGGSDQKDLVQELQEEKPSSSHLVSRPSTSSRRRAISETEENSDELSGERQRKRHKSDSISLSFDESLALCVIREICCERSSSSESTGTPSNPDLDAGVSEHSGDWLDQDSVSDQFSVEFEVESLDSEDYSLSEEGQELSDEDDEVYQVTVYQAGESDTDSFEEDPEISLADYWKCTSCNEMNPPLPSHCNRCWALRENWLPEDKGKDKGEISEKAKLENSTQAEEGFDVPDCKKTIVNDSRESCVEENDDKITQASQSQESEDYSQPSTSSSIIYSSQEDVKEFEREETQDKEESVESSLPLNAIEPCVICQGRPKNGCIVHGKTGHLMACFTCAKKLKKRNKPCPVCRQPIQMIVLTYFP
CSC inhib: blocks cancer stem cells | inhibition, % at 7.5 µM | cancer stem cell-like cells viability, luminescence | 1.1% of 300,000 active | AID 2717; in the data active means inhibition above about 75%; inconclusive means no clear call, values can overlap the other calls; tested in HMLE shEcad cells
* marks the source's active call; other numbers are inactive results. Rows were chosen to be rich in hits. Some 4% of all compounds tested hit in one or more screens of this group.

How did CO[C@H]1CN(C)C(=O)c2cc(NC(=O)c3ccc(-c4ccccc4)cc3)ccc2OC[C@@H](C)NC[C@@H]1C do in these assays?
PAX8 reporter: 112*

How did COc1ccccc1NC(=S)NC1CCCCCCCCCCC1 do in these assays?
Beta apoptosis: 77*; PAX8 reporter: 0; Gli-Sufu block: 9; Shn3 inh set2: 10; Mdm2 MdmX PPI: 50; CSC inhib: 20

How did CCOC(=O)C1(CCOc2ccccc2)CCN(Cc2nccn2CC)CC1 do in these assays?
Beta apoptosis: -2; PAX8 reporter: 19; Gli-Sufu block: -9; Shn3 inh set2: 3; Mdm2 MdmX PPI: 9; CSC inhib: 7

Results for CCC(=O)N1CC2(C1)[C@H](c1ccc(-c3ccc(F)cc3)cc1)[C@H](CO)N2S(C)(=O)=O ?
PAX8 reporter: 16

Results for CCOc1cc(/C=C2/SC(=S)N(Cc3ccccc3)C2=O)ccc1O ?
Beta apoptosis: 0; PAX8 reporter: 10; Gli-Sufu block: -8; Shn3 inh set2: -11; Mdm2 MdmX PPI: 1; CSC inhib: 76*

What do the screens show for `OC(COCC(F)(F)C(F)(F)C(F)(F)C(F)F)Cn1c2ccccc2c2ccccc21` (stereo not drawn)?
Beta apoptosis: 3; PAX8 reporter: 50; Gli-Sufu block: 5; Shn3 inh set2: -5; Mdm2 MdmX PPI: 21; CSC inhib: 103*

How did CNC(=O)C[C@H]1CC[C@@H]2[C@H](COC[C@H](O)CN2C(=O)Nc2cccc(OC)c2)O1 do in these assays?
PAX8 reporter: -4

How did CCCc1ccc(C(=O)NNc2cccc(C)c2)cc1 do in these assays?
Beta apoptosis: 7; PAX8 reporter: -32; Gli-Sufu block: -9; Shn3 inh set2: -1; Mdm2 MdmX PPI: -9; CSC inhib: 77*

Results for CCCCn1c2ccccc2c2nnc(SCC(=O)NC3=NN=C(c4ccccc4)CS3)nc21 ?
Beta apoptosis: 60; PAX8 reporter: 77*; Mdm2 MdmX PPI: 31; CSC inhib: 0

Results for COCCNc1nc2cc(-c3ccc(F)cc3)sc2c(=O)n1C ?
PAX8 reporter: -44; Shn3 inh set2: -10

Results for O=[N+]([O-])c1ccc(C2=NN(CCO)C(=Nc3ccc(OC(F)(F)F)cc3)SC2)cc1 ?
Beta apoptosis: -10; PAX8 reporter: 0; Gli-Sufu block: -11; Shn3 inh set2: -4; Mdm2 MdmX PPI: 18; CSC inhib: 89*

How did C[C@H](NC(=O)C[C@H]1CC[C@@H]2[C@@H](COc3ccc(NS(=O)(=O)c4ccc(Cl)cc4)cc3C(=O)N2C)O1)c1ccccc1 do in these assays?
PAX8 reporter: 8

What do the screens show for `C=C1C(=O)O[C@H]2C1CC[C@@](C)(O)C13C=CC(C)(C21)C1(C3)C(=O)O[C@@H]2C3C(C)=CCC3[C@](C)(O)C[C@H](OC(C)=O)C21` (stereo partly drawn)?
Beta apoptosis: -5; PAX8 reporter: 87*; Gli-Sufu block: 5; Shn3 inh set2: -18; Mdm2 MdmX PPI: 34; CSC inhib: 20

How did CNC[C@@H]1Oc2ccc(NS(=O)(=O)c3c(C)noc3C)cc2CC(=O)N([C@@H](C)CO)C[C@H]1C do in these assays?
PAX8 reporter: -11

What do the screens show for `COc1ccc(NS(=O)(=O)c2ccc(N3CCOCC3)c(NC(=O)c3ccc(F)cc3)c2)cc1`?
Beta apoptosis: 8; PAX8 reporter: 1; Gli-Sufu block: 20; Shn3 inh set2: -13; Mdm2 MdmX PPI: 2; CSC inhib: 23

How did COc1ccc(OC)c(CCNC(=O)c2ccc3c(c2)N(Cc2ccccc2)CCS3)c1 do in these assays?
Beta apoptosis: 0; PAX8 reporter: 3; Gli-Sufu block: 15; Shn3 inh set2: 2; Mdm2 MdmX PPI: 29; CSC inhib: 30

Results for Cc1nn(S(=O)(=O)c2ccc(Cl)cc2)c(C)c1Sc1ccc([N+](=O)[O-])cc1 ?
Beta apoptosis: 86*; PAX8 reporter: 4; Gli-Sufu block: 14; Shn3 inh set2: -10; CSC inhib: 7

Results for C[C@@H]1CN([C@@H](C)CO)C(=O)Cc2cc(NS(=O)(=O)c3ccc(Cl)cc3)ccc2O[C@H]1CN(C)Cc1ccc(Oc2ccccc2)cc1 ?
PAX8 reporter: 106*

How did Cc1ccc(S(=O)(=O)N(C)C[C@@H]2OCCCC[C@@H](C)Oc3ccc(NS(=O)(=O)c4ccc(Cl)cc4)cc3C(=O)N([C@@H](C)CO)C[C@H]2C)cc1 do in these assays?
PAX8 reporter: 68*

Results for O=c1c2ccccc2oc2ccc(-c3ccc4cc[nH]c4c3)cc12 ?
Beta apoptosis: -4; Gli-Sufu block: -152; Shn3 inh set2: 2; Mdm2 MdmX PPI: -106; CSC inhib: 89*

How did COc1cccc(CNC(=O)C[C@@H]2CC[C@H]3[C@H](COc4ccc(NC(C)=O)cc4C(=O)N3C)O2)c1 do in these assays?
PAX8 reporter: -5

What do the screens show for `C[C@H]1CN([C@@H](C)CO)C(=O)c2cc(C#Cc3ccccn3)cnc2O[C@H]1CN(C)CC1CCCC1`?
PAX8 reporter: -18

How did CCCN(CCC)CCNC(=O)c1cc2c(-c3ccc(Cl)cc3)nn(C)c2s1 do in these assays?
Beta apoptosis: 53; PAX8 reporter: 39; Gli-Sufu block: 13; Shn3 inh set2: 25; Mdm2 MdmX PPI: 24; CSC inhib: 102*

Results for O=C(Nc1ccc(F)c(F)c1)c1ccc(-n2cncn2)c([N+](=O)[O-])c1 ?
Beta apoptosis: 1; PAX8 reporter: 19; Gli-Sufu block: -1; Shn3 inh set2: 20; Mdm2 MdmX PPI: -15; CSC inhib: -8

Results for CC(Sc1nc2ccccc2c(=O)n1C)C(=O)Nc1ccc2c(c1)OCCO2 (stereo not drawn) ?
Beta apoptosis: 14; PAX8 reporter: 12; Gli-Sufu block: 33; Shn3 inh set2: 86*; Mdm2 MdmX PPI: 18

What do the screens show for `O=C(O)CSCCn1cccn1`?
Beta apoptosis: -5; Gli-Sufu block: 2; Shn3 inh set2: 2; Mdm2 MdmX PPI: -1; CSC inhib: 18

How did CCC(=O)Nc1ccc2c(c1)C(=O)N(C)C[C@H](OC)[C@H](C)CN(C(=O)C1CC1)[C@@H](C)CO2 do in these assays?
PAX8 reporter: 7

Results for C[C@H]1CCCCO[C@@H](CN(C)Cc2ccc(C(F)(F)F)cc2)[C@@H](C)CN([C@@H](C)CO)C(=O)c2cc(NS(=O)(=O)c3ccc(F)cc3)ccc2O1 ?
PAX8 reporter: 96*

Results for CN1/C(=C/C=C/c2n(C)c3cc([N+](=O)[O-])c([N+](=O)[O-])cc3[n+]2C)C(C)(C)c2ccccc21 ?
PAX8 reporter: 100*; Shn3 inh set2: 36

Results for CC(=O)Nc1ccc(C(=O)N2CCCCC2c2cc(C(=O)Nc3cccc4c3CCCC4)no2)cc1 (stereo not drawn) ?
PAX8 reporter: 29; Shn3 inh set2: 2

How did CO[C@@H]1CN(C)C(=O)c2ccc(NC(=O)c3ccccc3F)cc2OC[C@H](C)NC[C@@H]1C do in these assays?
PAX8 reporter: -3

Results for COc1ccc(NC(=O)Nc2ccc3c(c2)[C@@H]2C[C@@H](CC(=O)NCC(F)(F)F)O[C@@H](CO)[C@@H]2O3)cc1 ?
PAX8 reporter: 13

Source: PubChem BioAssay
